Test results as given in the supplement of paper PMC6555819.

Tests used:
Assay in all cases: PBM binding z-score (relative to random genomic background probes); higher = stronger binding; sequences stand for … in GC…GCGATTGACAGCGTAGAATGAAGG
[1] = tested on: FXR:RXRa (NR concentration 270 nM, RXRa partner concentration 90 nM)
Method in brief: (§1)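 Each nuclear receptor dimer, without ligand, was incubated for 1 h on custom Agilent 4×180K protein-binding microarrays. Binding was detected with antibodies against each partner (one per run), and scanned fluorescence was regression-normalized. The binding z-scores are referenced to random human genomic background probes.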

[2] = tested on: LXRa:RXRa (NR concentration 270 nM, RXRa partner concentration 90 nM)
Method in brief: as §1

[3] = tested on: LXRa homodimer (NR concentration 270 nM)
Method in brief: as §1

[4] = tested on: LXRb:RXRa (NR concentration 270 nM, RXRa partner concentration 90 nM)
Method in brief: as §1

[5] = tested on: LXRb homodimer (NR concentration 270 nM)
Method in brief: as §1

[6] = tested on: PPARa:RXRa (NR concentration 270 nM, RXRa partner concentration 90 nM)
Method in brief: as §1

[7] = tested on: PPARg:RXRa (NR concentration 180 nM, RXRa partner concentration 90 nM)
Method in brief: as §1

[8] = tested on: PPARg:RXRa 270nM:90nM, anti-RXR (NR concentration 270 nM, RXRa partner concentration 90 nM)
Method in brief: as §1

[9] = tested on: PPARg:RXRa 30nM:10nM, anti-RXR (NR concentration 30 nM, RXRa partner concentration 10 nM)
Method in brief: as §1

[10] = tested on: PPARg:RXRa 90nM:30nM, anti-RXR (NR concentration 90 nM, RXRa partner concentration 30 nM)
Method in brief: as §1

[11] = tested on: PPARg:RXRa DBDmut IVT, anti-RXR (DBD mutation: RXRa K156A/R161A, NR concentration 270 nM, RXRa partner concentration 90 nM)
Method in brief: as §1

[12] = tested on: PPARg:RXRa IVT, anti-PPARg (NR concentration 270 nM, RXRa partner concentration 90 nM)
Method in brief: as §1

[13] = tested on: PPARg DBDmut:RXRa IVT, anti-PPARg (DBD mutation: PPARg1 K132A/R137A, NR concentration 270 nM, RXRa partner concentration 90 nM)
Method in brief: as §1

[14] = tested on: PPARg DBDmut IVT, anti-PPARg (DBD mutation: PPARg1 K132A/R137A, NR concentration 270 nM)
Method in brief: as §1

[15] = tested on: PPARg homodimer (NR concentration 180 nM)
Method in brief: as §1

[16] = tested on: PXR:RXRa (NR concentration 270 nM, RXRa partner concentration 90 nM)
Method in brief: as §1

[17] = tested on: PXR homodimer (NR concentration 270 nM)
Method in brief: as §1

[18] = tested on: RARa:RXR (NR concentration 270 nM, RXRa partner concentration 90 nM)
Method in brief: as §1

[19] = tested on: RARa homodimer (NR concentration 270 nM)
Method in brief: as §1

[20] = tested on: RARb:RXRa (NR concentration 270 nM, RXRa partner concentration 90 nM)
Method in brief: as §1

Sequence | PBM binding z-score [1] | PBM binding z-score [2] | PBM binding z-score [3] | PBM binding z-score [4] | PBM binding z-score [5] | PBM binding z-score [6] | PBM binding z-score [7] | PBM binding z-score [8] | PBM binding z-score [9] | PBM binding z-score [10] | PBM binding z-score [11] | PBM binding z-score [12] | PBM binding z-score [13] | PBM binding z-score [14] | PBM binding z-score [15] | PBM binding z-score [16] | PBM binding z-score [17] | PBM binding z-score [18] | PBM binding z-score [19] | PBM binding z-score [20]
CCTTACGGGCCACTCCAGGTTATAGCATCGGAGT | 0.501 | 3.23 | 0.439 | -0.116 | -0.752 | -0.00696 | 0.417 | -0.281 | -0.409 | -0.41 | 0.503 | 0.46 | -1.12 | -0.87 | 0.232 | 0.0123 | 0.0587 | 0.0279 | 0.0434 | 0.496
ATCGAAAGGTCGAAGGTGAGTATGCCCACCCGAA | 4.46 | 3.31 | 0.253 | 2.87 | 0.664 | 4.64 | 4.16 | 5.05 | 2.9 | 3.81 | 0.0846 | 2.48 | 0.798 | 0.662 | 1.31 | 3.12 | -0.415 | 4.46 | -0.229 | 3.83
CCGACTGGGACAAAGGTTACCATACTCAGTACGA | 0.993 | 1.51 | 0.114 | 1.8 | -0.631 | 4.69 | 9.69 | 8.78 | 8.13 | 10.5 | 3.26 | 5.21 | 0.234 | 0.111 | 1.47 | 1.51 | -0.265 | 2.39 | 0.207 | 2.03
CGAACTAGGTCCTCCAGGACAGTGAATACATTGA | -0.16 | -0.319 | -0.274 | -0.492 | -0.593 | 0.0563 | 0.755 | 0.537 | -0.117 | 0.278 | 3.46 | 2.42 | 0.246 | -0.00333 | -0.188 | -0.555 | -0.316 | -0.262 | -0.913 | -0.0568
TATACAGGGTCAACGGCCAGAGTACGAATGTCGA | 6.91 | 5.76 | 2.15 | 4.65 | 2.1 | 5.54 | 6.79 | 6 | 3.43 | 5.19 | 2.91 | 4.6 | 4.74 | 3.03 | 4.05 | 3.93 | 0.74 | 5.15 | 1.33 | 4.52
CCTTACGTGTCACGAGGTTATAGCACGACGAGCG | 1.42 | 1.62 | 0.447 | 1.29 | 0.663 | 2.43 | 2.05 | 1.6 | 0.219 | 0.814 | 2.43 | 2.16 | 0.0495 | 0.563 | 1.81 | 1.5 | 0.447 | 1.97 | 0.817 | 1.78
AGAACGAGGGCGCGCTGAGTTGATAGCAGAGTAG | -0.365 | -0.482 | -0.786 | -0.508 | -1.21 | 0.138 | 0.362 | -0.296 | -0.293 | -0.308 | 1.09 | 0.807 | -0.354 | -0.835 | -0.746 | 0.224 | -0.402 | -0.0213 | -1.26 | 0.529
TAGCCTAGGTCATGGGCCGGTATACCACGCGAAC | 4.76 | 3.42 | 0.261 | 2.72 | 0.0172 | 4.23 | 3.35 | 3.56 | 0.856 | 2.46 | 1.46 | 3.44 | -0.00724 | -0.404 | 1.23 | 1.8 | -0.488 | 2.94 | -0.0532 | 3.9
CTCGAAAGGTCGGTTGAGGTGAGTGTACGGATAA | 2.54 | 2.08 | -0.0781 | 1.51 | -0.0633 | 2.67 | 0.33 | 1.27 | 0.405 | 0.48 | 0.169 | 1.3 | 0.72 | -0.675 | 1.07 | 3.54 | 0.527 | 3.02 | 0.735 | 3.07
AGAATGAGGTTAAGACCAGGGAAACAGAATACAT | 2.32 | 1.88 | -0.015 | 1.61 | -0.233 | 3.48 | 2.1 | 2.15 | 0.945 | 1.71 | 2.74 | 2.42 | 1.4 | 1.16 | 0.773 | 1.03 | 0.319 | 1.92 | 0.687 | 1.85
ACTATTAGTTGATACGAGGGCAACCGATAGGTTG | 0.829 | 0.48 | 0.407 | 0.266 | 0.576 | 0.327 | 0.752 | 0.283 | 0.308 | 0.272 | 0.641 | 1.17 | 1.01 | 1.4 | 0.764 | 1.34 | 0.799 | 0.922 | 0.828 | 1.28
TCGAGCAGGCCAGAGGGTCACTCAAGAGGTACGG | 0.628 | 0.741 | -0.581 | 1.11 | -1.33 | 2.24 | 1.04 | 1.6 | 0.223 | 1.31 | -0.0196 | 0.342 | -0.384 | -1.69 | 0.386 | 1.76 | -0.594 | 2.13 | -0.84 | 2.19
TCTCGGAGGGCACGAAGGTCAGAGCTTTCCAGAG | 1.96 | 2.22 | 0.0808 | 1.7 | -1.18 | 2.96 | 1.3 | 2.4 | 1.73 | 1.99 | 1.9 | 2.51 | -0.633 | -1.03 | 1.08 | 3.25 | 2.26 | 2.88 | -0.387 | 3.92
GGAACGAGGGCAAAGTTGATATCATCTGTCGACG | 1.25 | 0.812 | -0.316 | 0.894 | -0.47 | 3.94 | 6.68 | 6.84 | 6.13 | 7.1 | 3.87 | 4.19 | 0.622 | 0.251 | 0.45 | 1.18 | 0.208 | 1.62 | 0.254 | 2.32
